Measured values from ChEMBL document CHEMBL3988442, “University of Dundee, Small-Polar-MMV Screening Library” (2021).
Hit rate of the full screen: of about 48,000 compounds, about 13,000 (27%) showed an effect of 50% or more. The list shows a part of the results.

The compounds below were run on Wolbachia pipientis (assay: Anti-Wolbachia Cell-Based Screen). Conditions: 5 µM.
Assay type: functional
Parameters: scale not given: in the data most compounds retested in dose-response had high values

Row | SMILES | Percent Effect
1 | O=C(O)C(F)(F)F.O=C(O)C(F)(F)F.O=C1CC(c2ccncc2)C2(CCN(CC3CC3)CC2)N1 (stereo not drawn) | 90.78%
2 | COc1cccc(-c2ncc(CN3CC[C@H]4CC[C@@H](C3)N4)s2)c1 | -2.167%
3 | CCc1nc(C)c(C(=O)N2CCNCC2C(=O)Nc2ccc(C)nc2)o1 (stereo not drawn) | 1.705%
4 | O=C(O)C(F)(F)F.O=C(O)C(F)(F)F.c1csc(CN2Cc3[nH]nc(COCC4CC4)c3C2)c1 | -16.32%
5 | O=C(c1ccc[nH]1)N1CCc2c(cccc2S(=O)(=O)N2CCOCC2)C1 | 94.62%
6 | CC(C)CN1CC2(CCN(C(=O)C(O)c3cccc(Cl)c3)CC2)CC1=O (stereo not drawn) | 4.909%
7 | O=C(O)C(F)(F)F.O=C(c1ccco1)N1CCC2(CCCN(c3ncccn3)C2)C1 (stereo not drawn) | 85.77%
8 | Cc1nc(Cn2cnc3c(c(Br)nn3C)c2=O)cs1 | -1.874%
9 | c1ccc(CCN2CCCC2c2ccnc(Nc3cnccn3)n2)cc1 (stereo not drawn) | 169.2%
10 | O=C(NCc1nc(C2CC2)no1)N1CCOC(c2ccccc2)C1 (stereo not drawn) | -16.91%
11 | NC(=O)C1CCN(C(=O)c2cc(S(=O)(=O)N3CCCC3)cs2)CC1 | 4.91%
12 | CC1CCN(C)c2ccccc2N1C(=O)c1ccc(=O)n(C)n1 (stereo not drawn) | -12.65%
13 | C[C@H]1C[C@@H]2CCN(C(=O)c3ccncn3)C[C@H]2O1 | 15.39%
14 | CCCn1ccnc1SCCNS(=O)(=O)c1ccccc1 | 8.595%
15 | COc1ccc([C@@H]2C[C@H](NC(C)=O)C[C@H](CCc3ccccc3)O2)cn1 | 7.698%
16 | CC(C)c1nn(C)c(N(C)C)c1CNCc1cccnc1 | 3.817%
17 | CCCC1(CO)CCCN(Cc2ncccn2)C1 (stereo not drawn) | -3.233%
18 | CC(O)(CNc1ccccn1)c1ccccc1 (stereo not drawn) | 12.1%
19 | CCc1ccc(CNC[C@H]2C[C@@H](CO)N(C)[C@H]2c2ccccc2F)o1 | -16.71%
20 | CCCC(=O)N1CCC2(CC1)CN(Cc1cccc(C)n1)C(=O)CO2 | 88.89%
21 | Fc1cnc(N2C[C@@H](OCC3CCOCC3)[C@H]3OCCC[C@H]32)nc1.O=C(O)C(F)(F)F | 83.11%
22 | Cc1ccc(-c2noc(CCC3CCN(C)CC3)n2)nn1 | -9.501%
23 | CCC1=NC2(CCC(C(=O)Nc3ccc(C)nc3)CC2)C(=O)N1C (stereo not drawn) | 107.3%
24 | CC(=O)Nc1nc2c(s1)C1(CCN(C)CC1)Nc1ccccc1S2 | 104.1%
25 | O=C(c1ncc[nH]1)N1CCC(n2cc(-c3cccc(Cl)c3)nn2)CC1 | -7.325%

Row | SMILES | Percent Effect
26 | c1ccc(-c2nc3c(c(NCCc4c[nH]cn4)n2)CCNC3)cc1 | 7.707%
27 | CN(CC(=O)NC(Cc1ccccc1)C1CCCC1)S(C)(=O)=O (stereo not drawn) | 1.289%
28 | CCc1ncc(C(=O)NC(C)(C)C(=O)OC)s1 | -4.518%
29 | COc1ccc(C(C)NC(=O)Cn2ccc(=O)n(C)c2=O)cc1F (stereo not drawn) | 127.2%
30 | Cn1c(=O)oc2ccc(NC(=O)N3CCc4ccccc4C3)cc21 | 3.021%
31 | CCCN(Cc1cccnc1)Cc1ccc(C2CCCCO2)o1 (stereo not drawn) | 8.313%
32 | CC(C)CCN1CCC2(CCCN(c3nncs3)C2)C1.O=C(O)C(F)(F)F (stereo not drawn) | -9.122%
33 | Cc1ccc(C(CNCc2ncc[nH]2)N2CCOCC2)s1 (stereo not drawn) | -41.63%
34 | Cl.Fc1ccccc1CNc1ccnc(C2CCNCC2)c1 | 96.16%
35 | O=C(c1cn(-c2ccccc2Cl)nn1)N1CCSCC1 | 139.5%
36 | CCc1cccc2cc(CN)c(=O)[nH]c12 | 94.88%
37 | CCOCC1CN(Cc2ccco2)Cc2ccnn2C1 (stereo not drawn) | -17.9%
38 | CCc1nc(CN2CCOC(Cn3nc(C)cc3C)C2)no1 (stereo not drawn) | 85.61%
39 | Fc1cccc2ncnc(NCCCc3ccncc3)c12 | -47.88%
40 | CCC(OC)C(=O)N1CCc2nc(NC)nc(C(=O)N3CCCC3)c2C1 (stereo not drawn) | 0.1298%
41 | O=C(NC1CCCN(c2ccc(OC(F)F)cc2)C1)c1ccon1 (stereo not drawn) | 12.05%
42 | CC(=O)N1CCCc2cc(Nc3nccn(C)c3=O)ccc21 | 8.205%
43 | Cc1cc(CN2Cc3ccccc3CC2c2nnc(C)o2)no1 (stereo not drawn) | 108.3%
44 | Cc1ccsc1C(=O)NC1CCS(=O)(=O)c2ccccc21 (stereo not drawn) | 9%
45 | O=C(c1cc(COc2ccc3c(c2)OCO3)[nH]n1)N1CCOCC1 | 16.23%
46 | Cc1nn(C)cc1CN1CCCCCC1c1ccccc1Cl (stereo not drawn) | 134.4%
47 | Cc1ccoc1C(=O)N1CCOC2(CCCC2)C1 | -7.54%
48 | OCc1ccc(CN2CCC(n3cc(-c4ccsc4)nn3)CC2)o1 | -3.234%
49 | CC1(Cc2ccc(Cl)cc2)Cc2cc(CCC(=O)O)ccc2O1 (stereo not drawn) | 128.5%
50 | CN1CC(c2cc(O)nc(NCc3ccccc3Cl)n2)CC1=O (stereo not drawn) | 83.2%

Row | SMILES | Percent Effect
51 | CCc1nccn1C1CCCN(C(=O)c2csc(C3CC3)n2)C1 (stereo not drawn) | 96.06%
52 | CCc1cn[nH]c1C1CCCN(C(=O)c2ncoc2C(C)C)C1 (stereo not drawn) | 0.179%
53 | O=C(c1cc(CC2(NC3CCCCC3)COC2)no1)N1CCCCC1 | 6.649%
54 | O=C(O)C(F)(F)F.O=C(c1ccco1)N1CCOCC2(CCN(C3CCOCC3)C2)C1 (stereo not drawn) | 7.241%
55 | Fc1ccc(-c2noc([C@@H]3Cc4nc[nH]c4CN3)n2)cc1 | -11.77%
56 | COCCCC1(C(=O)O)CCCN(C(=O)c2ccc(C(C)C)[nH]c2=O)C1 (stereo not drawn) | 4.25%
57 | O=C(c1cncs1)N1CCc2[nH]nc(Nc3ccccc3)c2C1 | 117.5%
58 | CN(C)C[C@@H]1CN(C(=O)Cc2ccc3ccccc3c2)C[C@@H]1CO | -10.12%
59 | Cc1noc([C@@]23CCO[C@@H]2CCN(C(=O)c2sccc2C)C3)n1 | -13.91%
60 | Fc1ccccc1CN1CCC(c2n[nH]c(C3CC3)n2)CC1 | -0.8499%
61 | Cc1ccc(CN[C@@H]2CO[C@H](CNS(=O)(=O)c3ccccc3)[C@H]2O)cc1 | -4.281%
62 | Cc1ncccc1OC1(C(=O)NCc2noc(C(C)C)n2)CCNCC1 | -7.244%
63 | Fc1cccc(CN2CCOC3(COCCN(CC4CC4)C3)C2)c1.O=C(O)C(F)(F)F.O=C(O)C(F)(F)F (stereo not drawn) | 100.6%
64 | O=C(O)C(F)(F)F.O=C(O)c1c(-c2cncnc2)ncc2c1CCN(CC1CCOC1)C2 (stereo not drawn) | 114.1%
65 | CC(=O)Nc1ccc(Cl)c(C(=O)N(C)C(C)c2ccon2)c1 (stereo not drawn) | 2.031%
66 | COc1cc(C(=O)NCC2(N(C)C)CCN(C)CC2)c2ccccc2n1 | 126.6%
67 | O=C(NCc1ccc(-n2cncn2)nc1)N(CC1CCOC1)C1CC1 (stereo not drawn) | 4.835%
68 | Cc1nnc(C2Cc3ccccc3CN2Cc2nc(C3CC3)no2)o1 (stereo not drawn) | -2.569%
69 | Cc1ccc(C)c(CNC(=O)NC(C)(C(=O)O)c2ccco2)c1 (stereo not drawn) | 3.789%
70 | Cn1ccnc1-c1noc(NCc2ccc(Br)cc2)n1 | 0.2508%
71 | O=C(O)C(F)(F)F.O=C(O)c1cc(NS(=O)(=O)c2ccc(Cl)s2)ccc1N1CCOCC1 | 94.51%
72 | C[C@]1(O)CN(CC(=O)N2CCCC2)CC[C@@H]1Oc1cccc(F)c1 | 121.7%
73 | COCC(=O)NCc1ccc(-c2ccccc2C(=O)O)cn1 | 123.3614%
74 | Cc1cccc(NC(=O)Cc2cnc3n(C)c(=O)[nH]c(=O)n23)c1 | 101.4%
75 | CS(=O)(=O)NC[C@@H]1OC[C@H]2CN(C(=O)c3ccc[nH]3)CC[C@H]21 | -14.53%

Row | SMILES | Percent Effect
76 | O=C(c1ccccn1)N1CCC(Oc2ncccc2Cl)CC1 | 6.011%
77 | CC(C)(C)OC(=O)N1CC(CC(=O)NCc2ccsc2)C1 | -134.2%
78 | COc1ncccc1CNC(=O)N(Cc1ccccc1F)C1CC1 | -13.4%
79 | CCNC(=O)CNC(=O)c1ccn(S(=O)(=O)c2ccc(C)cc2)c1 | 0.9489%
80 | CN(C)c1cnnc(N2CCN(C(=O)CCC3CCCCC3)CC2)c1 | 3.23%
81 | O=C(Nc1ccc(S(=O)(=O)Nc2c(F)cccc2F)cc1)N1CCCC1 | -7.034%
82 | Cc1c(C(=O)NC2(C#N)CCSC2)nnn1-c1ccccc1Cl (stereo not drawn) | 1.619%
83 | CNC(=O)[C@@H]1CCO[C@@H]2CCN(C3CCOCC3)C[C@@H]21.O=C(O)C(F)(F)F | -5.14%
84 | CCN1CCn2c(-c3cccc(F)c3)cnc2C12CCN(C(C)=O)CC2.O=C(O)C(F)(F)F | 112.1%
85 | COc1ncccc1NC(=O)NC1CCOc2ccccc21 (stereo not drawn) | 7.033%
86 | Cc1cc(CNC(=O)NCc2cccs2)ccc1S(C)(=O)=O | -12.59%
87 | O=C(NC[C@H]1OC[C@@H](NC2CCC(F)(F)CC2)[C@@H]1O)c1ccccc1 | -10.21%
88 | CSc1nccc(NCc2cc3n(n2)CCCN(S(C)(=O)=O)C3)n1 | 18.18%
89 | CCc1cc(CNC(=O)N2Cc3ccccc3N(C)CC2C)[nH]n1 (stereo not drawn) | 5.505%
90 | CCN1CCn2c(C)cnc2C12CCN(C(=O)C(C)C)CC2.O=C(O)C(F)(F)F.O=C(O)C(F)(F)F | 108.7%
91 | Cc1cnn(C2CCCN(C(=O)CCCNc3ncccn3)C2)c1 (stereo not drawn) | 0.4653%
92 | Cc1[nH]ccc1C(=O)N1CCCC(c2ccc(C(=O)O)cc2)C1 (stereo not drawn) | 104%
93 | O=S(=O)(c1ccc2c(c1)CCC2)N1CCCC(Cn2cncn2)C1 (stereo not drawn) | 1.903%
94 | CCC(=O)c1ccc(OCC(=O)NC(C)c2ncnn2CC)cc1 (stereo not drawn) | -19.04%
95 | CCNC(=O)[C@@H]1C[C@H](N)CN1C(=O)CCc1ccc(C)c(C)c1 | -20.38%
96 | CN(CC(=O)Nc1ccccc1)C(=O)CN(C)c1ccc(Cl)cn1 | -3.187%
97 | CCOCc1ncn2c1CN(S(=O)(=O)c1ccc(F)cc1)CC2 | 3.769%
98 | CN(C)CC1(O)CCN(S(=O)(=O)c2ccc(Cl)cc2)C1 (stereo not drawn) | 106.4%
